Anthrax LF prot: blocks Bacillus anthracis lethal factor protease; P15917; multiplex microsphere protease cleavage assay, LF; inhibition, % at 10 µM; hit rate 0.12% among 360,000; AID 588501
Mtb FBA inh: inhibits M. tuberculosis FBA enzyme; inhibition, % at 1 µM; P9WQA3; hit rate 2.3% among 360,000; purified M. tuberculosis FBA, fluorescence read-out; in the data active = inhibition above about 27%
Target sequence (P9WQA3 whole entry, looked up): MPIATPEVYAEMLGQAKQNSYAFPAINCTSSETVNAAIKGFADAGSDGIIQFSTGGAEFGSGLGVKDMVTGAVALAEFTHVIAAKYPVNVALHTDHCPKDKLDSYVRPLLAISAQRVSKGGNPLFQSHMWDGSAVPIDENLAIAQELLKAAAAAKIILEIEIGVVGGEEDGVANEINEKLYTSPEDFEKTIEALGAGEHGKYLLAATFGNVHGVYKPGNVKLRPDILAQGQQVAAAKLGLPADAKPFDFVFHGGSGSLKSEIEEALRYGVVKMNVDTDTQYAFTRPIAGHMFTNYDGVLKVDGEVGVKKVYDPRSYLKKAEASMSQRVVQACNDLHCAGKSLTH
GDH-TPI inh: GDH-TPI coupled enzyme inhibition counter-screen; GDH-TPI coupled enzyme counterscreen, NADH absorbance; inhibition, % at 4.8 µM; hit rate 1.2% among 360,000; AID 588335; in the data active = inhibition above about 30%
BoNT A protease: inhibitors of Botulinum neurotoxin A light chain protease; multiplex microsphere protease substrate cleavage, flow cytometry; hit rate 0.17% among 360,000; inhibition, % at 10 µM
BoNT F protease: inhibitors of Botulinum neurotoxin F light chain protease; inhibition, % at 10 µM; Multiplex microsphere protease cleavage assay, flow cytometry; hit rate 0.22% among 360,000; in the data active = inhibition above about 35%, passing the limit was not always enough; inconclusive = no clear call, values can overlap the other calls
Bead autofluor: compound fluorescence in toxin protease inhibitor counterscreen. hit rate 3.1% among 360,000. compound autofluorescence counterscreen, microsphere flow cytometry; active compounds read high. fluorescence intensity (test concentration not listed); in the data active = fluorescence intensity above about 16000; inconclusive = no clear call, values can overlap the other calls
Of the large screens only hits and unclear results are named; the others gave an inactive call; ! = not active in a repeat. Compounds with a hit are over-represented: about 6.6% of the library has one in this group of screens. Rule as the data show it, unless noted: active = inhibition above about 30%; inconclusive = no clear call, values can overlap the other calls; inactive = below that.

O=C(CSc1cccc[n+]1[O-])c1ccc(Cl)s1	none
CCC(=O)OCc1cc(=O)oc2ccc3ccccc3c12	Mtb FBA inh 170
COC(=O)CC(NC(=S)NC(=O)c1ccccc1)c1ccc(Br)cc1 (stereo unspecified)	none
Cn1c(NC(=O)c2ccccc2NC(=O)C(C)(C)C)nc2ccccc21	GDH-TPI inh 34
COc1ccc(C(=O)CC2OC(=O)c3ccccc32)cc1OC (stereo unspecified)	BoNT A protease inconclusive, Bead autofluor 21822
O=C(OCC(=O)N1CCCc2ccccc21)c1cccc(S(=O)(=O)N2CCc3ccccc32)c1	none
N/C(=N\OC(=O)c1ccccc1Cl)c1ccccc1	BoNT A protease inconclusive, Bead autofluor 22870
COc1ccc2c(c1)[nH]c1c(N3CCN(Cc4ccc5c(c4)OCO5)CC3)ncnc12	Bead autofluor 23865
Cc1nn(C)c(C(=O)N/N=C/c2ccc(-c3ccccc3)cc2)c1Cl	none
N#CC1=C(N)Oc2n[nH]c(-c3ccccc3)c2C1c1cccnc1 (stereo unspecified)	none
Nc1nnnn1/N=C/c1ccccn1	Bead autofluor 21208
Cc1ccc(-c2cc(C(=O)N3CCCC3)c3ccccc3n2)s1	Mtb FBA inh active
O=C(NCCCN1CCCC1=O)c1cccc(C(F)(F)F)c1	BoNT A protease inconclusive, Bead autofluor 20148
O=C(NCCc1ccccc1)/C(=C\c1ccc([N+](=O)[O-])cc1)NC(=O)c1ccc(Br)cc1	none
CCN(CC)c1ccc(C(=O)N/N=C(\C)c2ccc(O)cc2)cc1	GDH-TPI inh 34
Cc1ccc(S(=O)(=O)N2CCN(CC(=O)NC3CCCc4ccccc43)CC2)cc1C (stereo unspecified)	Bead autofluor 21955!
O=C(c1cc2ccccn2n1)N1CCN(c2cccc(C(F)(F)F)c2)CC1	Bead autofluor 20114
COc1ccc(-c2cc(O)cc(O)c2)cc1	Bead autofluor 16572
O=C(NCCc1ccccc1)C1CCCN(C(=O)NC2CCCCC2)C1 (stereo unspecified)	BoNT A protease inconclusive, Bead autofluor 22227
CCc1noc(C)c1C(=O)Nc1cccc2ncccc12	none
Cc1cc2nc(-c3ccc(SCc4ccccc4C#N)nc3)[nH]c2cc1C	none
CC1=C(C#N)C(NC(=O)C2CCCCC2)(C(F)(F)F)C(=O)N1 (stereo unspecified)	Bead autofluor 22461
COc1ccc(CC(=O)NCc2ccccc2Cl)cc1S(=O)(=O)N1CCOCC1	Bead autofluor 23297
Cc1nn(Cc2c(F)c(F)c(F)c(F)c2F)c(C)c1NC(=O)c1nn(C)cc1[N+](=O)[O-]	BoNT A protease inconclusive, Bead autofluor 22913
CCOC(=O)c1cc2c(nc1N)CCCC2	Mtb FBA inh 139
COc1ccccc1C1(O)CCN(CC(=O)Nc2nc(-c3ccccc3)cs2)CC1	none
COc1ccc(N2CCN(C(=O)C(=O)c3cn(CC(=O)N4CCCC4)c4ccccc34)CC2)cc1	none
CCCOC(=O)COc1cc(C)cc2oc(=O)c3c(c12)CCC3	none
CS(=O)(=O)N(CC(=O)Nc1cc(Cl)ccc1Cl)c1ccccc1	Bead autofluor 24006
CCCCN1C(=O)/C(=C2\SC(N3CCCCC3)=NC2=O)c2ccccc21	BoNT A protease inconclusive, Bead autofluor 23186
COC(=O)[C@]12CCCCC=C1N(Cc1ccccc1)C(=O)[C@H](CC(=O)N1CCC(c3ccccc3)CC1)C2	none (no result: Mtb FBA inh, GDH-TPI inh)
CCOC(=O)C1CCCN(C2=C(NS(=O)(=O)c3ccc(Br)cc3)C(=O)c3ccccc3C2=O)C1 (stereo unspecified)	none (no result: Anthrax LF prot, BoNT A protease, BoNT F protease, Bead autofluor)
COc1ccc(OC)c(-n2c(O)c(C=Nc3c(C)n(C)n(-c4ccccc4)c3=O)c(=O)[nH]c2=S)c1	GDH-TPI inh 32.5
Fc1ccc(-c2ccc(/C=N\n3cnnc3)o2)cc1Cl	GDH-TPI inh 42
COCCN1C=C(C(=O)OC)C(c2ccc3c(c2)OCO3)C(C(=O)OC)=C1	none
COCCNC(=O)C1(C)CCCN(C(=O)c2cnc3ccccc3n2)C1 (stereo unspecified)	none
O=C(NC1CCCC1)c1cc2c(=O)n3ccccc3nc2s1	Mtb FBA inh 178
O=C(c1ccc(Cl)cc1)c1oc2ccccc2c1CS(=O)c1ccc(Cl)cc1 (stereo unspecified)	BoNT A protease inconclusive, Bead autofluor 22309
COc1ccc(/C=C2\SC(=Nc3ccccc3OC)NC2=O)cc1	GDH-TPI inh 50, BoNT A protease inconclusive, BoNT F protease inconclusive
CCOC(=O)/C(=N/Nc1ccc(C)cc1)S(=O)(=O)c1ccc(Cl)cc1	none
CN(C(=O)c1ccccc1NC(=O)C(F)(F)F)c1ccccc1	Bead autofluor 19216
CN(/N=C/c1c[nH]c2ccccc12)c1cnn(-c2ccc(F)c(Cl)c2)c(=O)c1Cl	Bead autofluor 20923
COc1ccc(N2CCN(c3nccs3)CC2)cc1	none
Cc1ccc(C(=O)/C=C/Nc2ccccn2)cc1	GDH-TPI inh 33
COc1ccc(/C=N/NC(=O)c2[nH]c3ccc(Br)cc3c2-c2ccccc2)c(C(=O)O)c1OC	GDH-TPI inh 38.8
COc1ccc(CNC(=O)CNC(=O)c2c(C)nn(C)c2Cl)cc1	none
O=C(O)CCC1OC(=O)C(O)=C1c1ccccc1 (stereo unspecified)	none
S=C(NCc1ccco1)Nc1ccccc1Cl	BoNT F protease inconclusive
NC(=O)c1ccc(NC(=O)CSc2cn(CC(=O)N3CCOCC3)c3ccccc23)cc1	none
O=c1c2ccccc2cnn1-c1ccc(Br)cc1	none
O=C(Nc1cccc(S(=O)(=O)N2CCCCCC2)c1)C1CC(=O)N(c2ccc3c(c2)OCCO3)C1 (stereo unspecified)	none
O=c1ccc2cc(S(=O)(=O)NCc3ccccc3)ccc2[nH]1	none
CCn1cc(/C=C(\NC(=O)c2ccccc2F)C(=O)N2CCN(C)CC2)c2ccccc21	GDH-TPI inh 39
Cn1c(=O)c2c(nc(-c3ccc(N(CCCl)CCCl)cc3)n2C)n(C)c1=O	Mtb FBA inh active, GDH-TPI inh 39
O=C(N/N=C/c1cccnc1)/C(=C\c1cccs1)NC(=O)c1ccccc1	GDH-TPI inh 47
Cc1ccc(N2C(=O)N(CC(=O)Nc3cc(Cl)ccc3C)C(=O)C2C)cc1 (stereo unspecified)	Bead autofluor inconclusive
Cc1ccnn1-c1ccc(C(=O)OCC(=O)Nc2ccc(F)cc2)cc1	none
Cc1ccc(S(=O)(=O)NCCC(=O)Oc2ccc3ccc(=O)oc3c2)cc1	Mtb FBA inh active
Cn1c(C(=O)NCCCN2CCCC2=O)cc2c(=O)n(C)c3ccccc3c21	none
CCCOc1ccc(/C(O)=C2/C(=O)C(=O)N(CCCOC)C2c2ccncc2)cc1 (stereo unspecified)	none
Cc1ccc(C2=NN3C(=O)c4ccccc4C3C2)cc1 (stereo unspecified)	BoNT A protease inconclusive, BoNT F protease inconclusive
Cc1c(NC(=O)COc2c(F)c(F)c(F)c(F)c2F)c(=O)n(-c2ccccc2)n1C	none
COc1cc(NC(=O)COc2ccc([N+](=O)[O-])cc2)ccc1NC(=O)c1ccco1	none
COc1ccc2cc(CN(C(=O)Nc3ccccc3)C3CCCC3)c(=O)[nH]c2c1	Bead autofluor 23679
CCOc1cc(C)nc(Oc2ccc(=O)[nH]n2)n1	BoNT A protease inconclusive, Bead autofluor 23697
COc1cccc(-c2nnn(CC(C)=O)n2)c1	none
Cc1c(N=Cc2c(O)n(CCc3ccc(F)cc3)c(=O)[nH]c2=O)c(=O)n(-c2ccccc2)n1C	GDH-TPI inh 35.9
Cc1nc(N2CCOCC2)c2cc(-c3ccccc3)sc2n1	none
CN(CC(=O)Nc1ccc(Cl)cc1)C(=O)CCC1CCCC1	none

Compound activity from PubChem BioAssay.
